# Data published in PubChem BioAssay (EPA / NIEHS).
# Records with an inconclusive call do not appear. Active and inactive are the calls of the source. The calls were made as follows: active = hit-call score of the fitted dose curve at least 0.9, where 1 is the maximum; inconclusive = response in the unintended direction; inactive = score below 0.9.
# Assays:
# [1] = target: human Janus Kinase 2 (Jak2), JAK2 (gene 3717) (UniProt O60674); test: NVS_ENZ_hJak2: NovaScreen (NVS) Enzymatic Assay for human Janus Kinase 2 (Jak2) (AID 2283169)
# human Janus Kinase 2 (Jak2), JAK2 (gene 3717), sequence (O60674 whole entry, looked up): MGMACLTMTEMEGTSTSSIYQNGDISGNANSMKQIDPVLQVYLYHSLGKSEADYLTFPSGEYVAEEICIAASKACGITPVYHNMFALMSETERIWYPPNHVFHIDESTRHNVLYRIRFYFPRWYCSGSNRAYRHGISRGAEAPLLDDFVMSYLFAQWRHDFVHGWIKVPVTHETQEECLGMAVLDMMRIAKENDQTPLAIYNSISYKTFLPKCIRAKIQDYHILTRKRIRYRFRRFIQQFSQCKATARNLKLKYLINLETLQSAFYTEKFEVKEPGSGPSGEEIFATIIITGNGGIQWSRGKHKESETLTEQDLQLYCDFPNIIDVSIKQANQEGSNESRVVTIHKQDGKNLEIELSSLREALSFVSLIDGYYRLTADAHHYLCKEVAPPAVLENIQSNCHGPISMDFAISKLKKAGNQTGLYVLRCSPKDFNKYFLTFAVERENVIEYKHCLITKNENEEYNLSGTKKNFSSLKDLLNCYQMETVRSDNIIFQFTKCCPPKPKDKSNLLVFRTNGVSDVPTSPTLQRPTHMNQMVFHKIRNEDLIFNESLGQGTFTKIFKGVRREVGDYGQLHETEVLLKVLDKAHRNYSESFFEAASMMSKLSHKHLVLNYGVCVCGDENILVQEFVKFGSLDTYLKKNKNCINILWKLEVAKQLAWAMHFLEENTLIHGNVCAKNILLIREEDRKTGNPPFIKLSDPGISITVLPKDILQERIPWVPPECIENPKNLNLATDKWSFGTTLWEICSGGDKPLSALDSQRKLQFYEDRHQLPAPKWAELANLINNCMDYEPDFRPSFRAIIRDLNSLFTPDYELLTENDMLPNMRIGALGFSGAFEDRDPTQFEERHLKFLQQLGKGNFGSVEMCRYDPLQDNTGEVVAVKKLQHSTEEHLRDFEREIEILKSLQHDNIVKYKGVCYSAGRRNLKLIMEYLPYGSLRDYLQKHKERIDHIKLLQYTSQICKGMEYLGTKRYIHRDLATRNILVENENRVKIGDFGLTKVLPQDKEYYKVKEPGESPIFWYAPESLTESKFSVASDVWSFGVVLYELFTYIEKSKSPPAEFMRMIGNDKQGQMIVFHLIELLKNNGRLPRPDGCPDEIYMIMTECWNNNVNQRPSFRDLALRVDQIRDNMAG
# Method in brief: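 Cell-free recombinant human JAK2 enzyme activity assay, fluorescence/electrophoretic mobility shift read 1 h after dosing. Screened in duplicate at 25 uM, then concentration-response up to 50 uM; activity as signal loss relative to DMSO.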
# [2] = target: human LYN Proto-Oncogene, Src family Tyrosine Kinase (LynA), LYN (gene 4067) (UniProt P07948); test: NVS_ENZ_hLynA: NovaScreen (NVS) Enzymatic Assay for human LYN Proto-Oncogene, Src family Tyrosine Kinase (LynA) (AID 2283173)
# Method in brief: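 Recombinant kinase with fluorescent substrate; product separated from substrate by electrophoretic mobility shift and read 1 h after dosing. Duplicate screen at 25 uM, then concentration-response up to 50 uM; activity scored as signal loss against DMSO.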
# [3] = target: Mitogen-activated protein kinase 3 (Homo sapiens) (UniProt P27361); test: NVS_ENZ_hMAPK3: NovaScreen (NVS) Enzymatic Assay for human Mitogen-Activated Protein Kinase 3 (MAPK 3) (AID 2283177)
# Mitogen-activated protein kinase 3 (Homo sapiens), sequence (P27361 whole entry, looked up): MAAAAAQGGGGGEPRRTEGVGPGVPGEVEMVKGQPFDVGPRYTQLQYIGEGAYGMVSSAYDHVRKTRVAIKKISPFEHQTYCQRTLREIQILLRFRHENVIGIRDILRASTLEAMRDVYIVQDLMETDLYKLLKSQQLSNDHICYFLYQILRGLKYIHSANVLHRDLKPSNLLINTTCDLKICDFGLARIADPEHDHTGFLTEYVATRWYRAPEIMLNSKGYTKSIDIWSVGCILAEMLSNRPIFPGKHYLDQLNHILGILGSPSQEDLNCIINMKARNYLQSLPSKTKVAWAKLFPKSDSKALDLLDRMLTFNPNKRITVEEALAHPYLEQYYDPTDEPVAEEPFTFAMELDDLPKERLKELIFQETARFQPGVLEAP
# Method in brief: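 Cell-free enzymatic assay with recombinant protein and specific substrate; fluorescence and electrophoretic mobility shift read-out 1 h after dosing. Primary screen duplicate at 25 uM; actives then run in concentration-response up to 50 uM, loss of signal versus DMSO.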
# [4] = target: human Mitogen- and Stress-activated Protein Kinase-1 (Msk1), RPS6KA5 (gene 9252) (UniProt O75582); test: NVS_ENZ_hMsk1: NovaScreen (NVS) Enzymatic Assay for human Mitogen- and Stress-activated Protein Kinase-1 (Msk1) (AID 2283187)
# Method in brief: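 Recombinant kinase with fluorescent substrate; product separated by electrophoretic mobility shift, read 1 h after dosing. Screened in duplicate at 25 uM; hits (e.g. ≥30% inhibition) tested in concentration–response up to 50 uM. DMSO baseline.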
# [5] = target: cAMP-dependent protein kinase catalytic subunit alpha (Homo sapiens) (UniProt P17612); test: NVS_ENZ_hPKA: NovaScreen (NVS) Enzymatic Assay for human Protein Kinase A (PKA) (AID 2283192)
# Method in brief: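 Recombinant human PKA with specific fluorescent substrate, product separated by electrophoretic mobility shift, read 1 h after dosing. Primary screen at 25 uM in duplicate; actives then run in concentration-response up to 50 uM, activity relative to DMSO.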
# [6] = target: human Phosphodiesterase 5 (PDE5), PDE5A (gene 8654) (UniProt O76074); test: NVS_ENZ_hPDE5: NovaScreen (NVS) Enzymatic Assay for human Phosphodiesterase 5 (PDE5) (AID 2283194)
# Method in brief: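 Recombinant human PDE5 with specific substrate, read 1 h after dosing by fluorescence with electrophoretic mobility-shift separation of substrate and product. Initial single-concentration duplicate screen at 25 uM, actives followed in concentration series; loss of activity versus DMSO.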
# [7] = target: Glycogen synthase kinase-3 beta (Homo sapiens) (UniProt P49841); test: NVS_ENZ_hGSK3b: NovaScreen (NVS) Enzymatic Assay for human Glycogen Synthase Kinase-3 beta (GSK3b) (AID 2283165)
# Glycogen synthase kinase-3 beta (Homo sapiens), sequence (P49841 whole entry, looked up): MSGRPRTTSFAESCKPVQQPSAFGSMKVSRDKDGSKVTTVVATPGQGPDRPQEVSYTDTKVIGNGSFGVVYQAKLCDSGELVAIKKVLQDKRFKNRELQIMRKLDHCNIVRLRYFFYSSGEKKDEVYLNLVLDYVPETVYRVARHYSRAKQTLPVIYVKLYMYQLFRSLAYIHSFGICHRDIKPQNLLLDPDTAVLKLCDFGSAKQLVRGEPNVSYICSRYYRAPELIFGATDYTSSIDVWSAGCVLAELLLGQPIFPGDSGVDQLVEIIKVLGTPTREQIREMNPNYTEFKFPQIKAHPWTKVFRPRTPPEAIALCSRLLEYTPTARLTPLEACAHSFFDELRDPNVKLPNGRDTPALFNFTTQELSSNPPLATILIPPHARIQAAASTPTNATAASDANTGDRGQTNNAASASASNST
# Method in brief: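 Recombinant enzyme with specific fluorescent substrate, 1 h, product separated by electrophoretic mobility shift. Primary duplicate screen at 25 uM; actives (e.g. 30% inhibition) followed in singleton concentration-response to 50 uM. Signal loss fitted versus DMSO.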
# [8] = target: human Phosphodiesterase 4A1 (PDE4A1), PDE4A (gene 5141) (UniProt P27815); test: NVS_ENZ_hPDE4A1: NovaScreen (NVS) Enzymatic Assay for human Phosphodiesterase 4A1 (PDE4A1) (AID 2283191)
# human Phosphodiesterase 4A1 (PDE4A1), PDE4A (gene 5141), sequence (P27815 whole entry, looked up): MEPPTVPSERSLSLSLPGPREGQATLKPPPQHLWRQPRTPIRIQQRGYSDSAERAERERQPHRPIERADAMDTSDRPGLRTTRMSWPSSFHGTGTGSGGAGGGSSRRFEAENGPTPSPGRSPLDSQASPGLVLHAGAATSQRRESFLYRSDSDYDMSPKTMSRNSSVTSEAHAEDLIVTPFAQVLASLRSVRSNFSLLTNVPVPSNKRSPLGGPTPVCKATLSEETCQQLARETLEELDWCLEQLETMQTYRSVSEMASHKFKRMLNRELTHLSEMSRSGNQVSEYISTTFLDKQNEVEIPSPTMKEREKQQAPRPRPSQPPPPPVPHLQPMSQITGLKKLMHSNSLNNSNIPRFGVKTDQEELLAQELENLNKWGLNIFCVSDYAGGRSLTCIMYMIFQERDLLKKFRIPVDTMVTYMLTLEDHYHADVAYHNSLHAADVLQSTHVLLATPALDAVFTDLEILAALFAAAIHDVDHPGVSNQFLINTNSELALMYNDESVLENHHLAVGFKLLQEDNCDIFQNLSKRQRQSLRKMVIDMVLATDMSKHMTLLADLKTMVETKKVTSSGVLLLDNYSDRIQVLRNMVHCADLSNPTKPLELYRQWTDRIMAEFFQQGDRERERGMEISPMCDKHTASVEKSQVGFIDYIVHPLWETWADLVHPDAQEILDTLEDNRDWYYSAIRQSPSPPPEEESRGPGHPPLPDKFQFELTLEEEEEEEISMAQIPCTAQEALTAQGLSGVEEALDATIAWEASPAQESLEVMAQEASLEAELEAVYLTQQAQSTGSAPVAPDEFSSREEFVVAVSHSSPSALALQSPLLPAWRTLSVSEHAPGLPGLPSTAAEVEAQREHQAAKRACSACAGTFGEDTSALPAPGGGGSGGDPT
# Method in brief: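 Cell-free recombinant human PDE4A1 with fluorescent substrate; product separated by electrophoretic mobility shift, 1 h. Screened at 25 uM, then up to 50 uM in concentration-response; loss of signal fitted against DMSO.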
# [9] = target: human Phosphodiesterase 10 (PDE10), PDE10A (gene 10846) (UniProt Q9Y233); test: NVS_ENZ_hPDE10: NovaScreen (NVS) Enzymatic Assay for human Phosphodiesterase 10 (PDE10) (AID 2283195)
# human Phosphodiesterase 10 (PDE10), PDE10A (gene 10846), sequence (Q9Y233 whole entry, looked up): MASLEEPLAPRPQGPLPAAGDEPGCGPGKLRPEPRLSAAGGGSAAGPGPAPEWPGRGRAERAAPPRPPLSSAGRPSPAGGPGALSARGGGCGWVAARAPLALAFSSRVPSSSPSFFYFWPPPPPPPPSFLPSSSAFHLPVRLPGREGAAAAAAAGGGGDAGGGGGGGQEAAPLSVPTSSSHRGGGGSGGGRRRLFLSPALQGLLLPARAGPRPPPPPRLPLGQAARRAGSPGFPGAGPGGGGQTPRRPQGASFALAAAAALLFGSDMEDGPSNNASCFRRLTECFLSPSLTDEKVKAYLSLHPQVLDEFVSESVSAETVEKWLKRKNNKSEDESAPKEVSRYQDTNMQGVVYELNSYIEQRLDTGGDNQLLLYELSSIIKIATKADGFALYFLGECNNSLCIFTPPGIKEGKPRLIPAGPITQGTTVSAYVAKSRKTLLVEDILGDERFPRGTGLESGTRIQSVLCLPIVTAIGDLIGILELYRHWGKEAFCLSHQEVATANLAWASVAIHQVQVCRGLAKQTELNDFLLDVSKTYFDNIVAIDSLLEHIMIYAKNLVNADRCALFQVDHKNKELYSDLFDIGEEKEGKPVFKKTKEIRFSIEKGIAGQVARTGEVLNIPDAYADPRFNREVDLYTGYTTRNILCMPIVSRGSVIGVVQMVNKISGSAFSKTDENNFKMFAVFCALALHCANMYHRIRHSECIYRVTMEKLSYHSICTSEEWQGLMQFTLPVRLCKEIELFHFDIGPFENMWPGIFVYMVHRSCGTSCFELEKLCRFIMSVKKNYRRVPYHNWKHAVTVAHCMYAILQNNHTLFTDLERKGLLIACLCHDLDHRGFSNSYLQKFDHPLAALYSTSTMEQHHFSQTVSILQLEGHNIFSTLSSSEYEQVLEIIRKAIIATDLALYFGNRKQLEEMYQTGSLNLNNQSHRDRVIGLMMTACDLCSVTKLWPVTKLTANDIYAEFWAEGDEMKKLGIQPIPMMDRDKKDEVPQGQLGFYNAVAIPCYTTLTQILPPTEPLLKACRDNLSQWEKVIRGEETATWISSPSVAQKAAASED
# Method in brief: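 PDE10A, cell-free; 1 h incubation; fluorescence intensity + electrophoretic mobility shift separating substrate/product; DMSO = baseline; 25 uM duplicate primary, CRC up to 50 uM.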
# [10] = target: human c-Jun N-terminal Kinases (JNK2), MAPK9 (gene 5601) (UniProt P45984); test: NVS_ENZ_hJNK2: NovaScreen (NVS) Enzymatic Assay for human c-Jun N-terminal Kinases (JNK2) (AID 2283171)
# human c-Jun N-terminal Kinases (JNK2), MAPK9 (gene 5601), sequence (P45984 whole entry, looked up): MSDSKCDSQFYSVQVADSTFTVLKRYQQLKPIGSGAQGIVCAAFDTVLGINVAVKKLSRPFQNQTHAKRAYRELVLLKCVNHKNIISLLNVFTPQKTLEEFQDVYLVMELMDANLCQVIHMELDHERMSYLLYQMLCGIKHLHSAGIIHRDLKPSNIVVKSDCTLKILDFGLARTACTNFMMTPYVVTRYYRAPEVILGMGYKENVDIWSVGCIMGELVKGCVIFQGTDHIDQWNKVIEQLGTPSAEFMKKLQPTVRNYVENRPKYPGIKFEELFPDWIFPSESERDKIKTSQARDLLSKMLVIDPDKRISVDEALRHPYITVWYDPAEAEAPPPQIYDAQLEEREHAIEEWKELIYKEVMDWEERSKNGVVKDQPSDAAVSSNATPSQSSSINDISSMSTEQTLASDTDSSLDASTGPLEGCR
# Method in brief: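 Cell-free recombinant human JNK2 activity assay; fluorescent substrate and product separated by electrophoretic mobility shift, read 1 h after dosing. Primary duplicate screen at 25 uM; actives run in concentration-response up to 50 uM, relative to DMSO.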
# [11] = target: human Matrix Metalloproteinase-9 (MMP9), MMP9 (gene 4318) (UniProt P14780); test: NVS_ENZ_hMMP9: NovaScreen (NVS) Enzymatic Assay for human Matrix Metalloproteinase-9 (MMP9) (AID 2283190);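 also: cell-free recombinant MMP9 protease activity read by fluorescent substrate signal; active means inhibition seen as loss of fluorescence signal versus DMSO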
# Method in brief: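 Extracted enzyme, fluorescent substrate, 1 h post-dose read. Single conc 25 uM in duplicate, then concentration series for actives. Activity = signal loss relative to DMSO negative control.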
# [12] = target: Serine/threonine-protein phosphatase PP1-alpha catalytic subunit (Homo sapiens) (UniProt P62136); test: NVS_ENZ_hPPP1CA: NovaScreen (NVS) Enzymatic Assay for human Protein Phosphatase 1 Aatalytic subunit Alpha (PPP1CA) (AID 2283200)
# Serine/threonine-protein phosphatase PP1-alpha catalytic subunit (Homo sapiens), sequence (P62136 whole entry, looked up): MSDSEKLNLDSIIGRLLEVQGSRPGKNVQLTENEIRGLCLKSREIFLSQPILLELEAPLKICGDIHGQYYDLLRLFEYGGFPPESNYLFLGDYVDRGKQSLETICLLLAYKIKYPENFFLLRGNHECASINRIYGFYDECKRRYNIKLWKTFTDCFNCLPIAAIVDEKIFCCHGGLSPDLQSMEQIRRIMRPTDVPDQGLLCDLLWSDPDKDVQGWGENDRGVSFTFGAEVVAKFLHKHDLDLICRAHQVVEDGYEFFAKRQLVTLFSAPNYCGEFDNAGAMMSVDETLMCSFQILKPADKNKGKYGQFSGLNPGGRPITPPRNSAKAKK
# Method in brief: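 Recombinant enzyme activity read by fluorescence with electrophoretic mobility shift separating substrate from product, 1.33 h after dosing; loss of signal vs DMSO baseline. Primary screen in duplicate at 25 uM; actives retested in concentration-response up to 50 uM.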
# [13] = target: Histone deacetylase 3 (Homo sapiens) (UniProt O15379); test: NVS_ENZ_hHDAC3: NovaScreen (NVS) Enzymatic Assay for human Histone Deacetylase 3 (HDAC3) (AID 2283163)
# Method in brief: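 Recombinant human HDAC3 with fluorescent substrate, 1 h after dosing; product separated from substrate by electrophoretic mobility shift and read by fluorescence. Primary screen at 25 uM in duplicate; actives (e.g. ≥30% inhibition) retested in concentration-response up to 50 uM.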
# [14] = target: human Matrix Metalloproteinase-7 (MMP7), MMP7 (gene 4316) (UniProt P09237); test: NVS_ENZ_hMMP7: NovaScreen (NVS) Enzymatic Assay for human Matrix Metalloproteinase-7 (MMP7) (AID 2283183)
# human Matrix Metalloproteinase-7 (MMP7), MMP7 (gene 4316), sequence (P09237 whole entry, looked up): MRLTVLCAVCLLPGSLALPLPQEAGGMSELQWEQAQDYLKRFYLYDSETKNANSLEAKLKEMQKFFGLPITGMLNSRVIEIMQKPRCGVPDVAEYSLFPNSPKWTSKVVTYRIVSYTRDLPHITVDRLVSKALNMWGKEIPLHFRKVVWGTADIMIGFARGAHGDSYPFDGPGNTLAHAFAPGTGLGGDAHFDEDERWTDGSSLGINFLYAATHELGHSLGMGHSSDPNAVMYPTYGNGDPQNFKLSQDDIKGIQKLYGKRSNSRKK
# Method in brief: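 Cell-free fluorescence enzymatic assay read 1 h after compound addition, activity loss analyzed against DMSO. Primary duplicate testing at 25 uM; compounds meeting threshold rerun in singleton concentration-response up to 50 uM.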
# [15] = target: human Phosphoinositide 3-kinase alpha (PI3Ka), PIK3CA (gene 5290) (UniProt P42336); test: NVS_ENZ_hPI3Ka: NovaScreen (NVS) Enzymatic Assay for human Phosphoinositide 3-kinase alpha (PI3Ka) (AID 2283196)
# Method in brief: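 Fluorescence/mobility-shift readout of substrate conversion by recombinant enzyme, 1 h post-dosing. Primary screen in duplicate at 25 uM; actives (e.g. ≥30% inhibition) retested in singleton concentration-response, top concentration 50 uM.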
compound,measurement,setting,value
CCCCCCCC(=O)O,outcome,[1],inactive
same,outcome,[2],inactive
same,outcome,[3],inactive
same,outcome,[4],inactive
same,outcome,[5],inactive
same,outcome,[6],inactive
Oc1cccc(O)c1,outcome,[7],inactive
Cc1cc(CCN2CCN(c3nsc4ccccc34)CC2)cc2c1NC(=O)CC2(C)C,outcome,[7],inactive
same,outcome,[1],inactive
same,outcome,[8],inactive
same,AC50,[6],25.6 µM (active)
same,AC50,[9],25 µM (active)
CC(C)(C)c1cc(C(C)(C)C)c(O)c(C(C)(C)C)c1,outcome,[7],inactive
CCN(CC)CCNc1ccc(CNC=O)c2sc3ccc(OC)cc3c(=O)c12,outcome,[1],inactive
same,outcome,[10],inactive
same,outcome,[2],inactive
same,outcome,[11],inactive
same,AC50,[8],11.8 µM (active)
same,AC50,[6],6.82 µM (active)
same,AC50,[9],2.06 µM (active)
same,outcome,[12],inactive
Oc1cc2ccccc2c2ccccc12,AC50,[1],25 µM (active)
Nc1cccc2c(N)cccc12,outcome,[13],inactive
CC(C)(C)c1ccc(O)c(C(C)(C)C)c1,outcome,[7],inactive
N#C[C@@H]1CC(F)(F)CN1C(=O)CNC1CC2CCC(C1)N2c1ncccn1 (stereo partly drawn),outcome,[7],inactive
same,outcome,[10],inactive
same,outcome,[3],inactive
same,outcome,[12],inactive
CCOC(=O)CC(O)(CC(=O)OCC)C(=O)OCC,outcome,[7],inactive
O=C(O)Cc1cc(I)c(Oc2cc(I)c(O)c(I)c2)c(I)c1,outcome,[7],inactive
same,outcome,[1],inactive
same,outcome,[10],inactive
same,outcome,[3],inactive
same,AC50,[8],0.0269 µM (active)
same,outcome,[5],inactive
same,AC50,[6],9.05 µM (active)
same,AC50,[9],8.91 µM (active)
C=C(C)C(=O)OCCC(F)(F)C(F)(F)C(F)(F)C(F)(F)C(F)(F)C(F)(F)F,outcome,[1],inactive
COCC(C)OCC(C)O (stereo not drawn),outcome,[7],inactive
same,outcome,[1],inactive
same,outcome,[14],inactive
same,outcome,[4],inactive
same,outcome,[15],inactive
